Hits are enriched below; roughly 4% of the tested compounds scored in any of these assays.
D1 ag = agonists of human D1 dopamine receptor; HEK293 T-REx D1 cells, calcium flux, agonist mode; activation, % at 2 µM; 360,000 compounds, 1% hits; AID 504660
Target sequence (P21728 whole entry, looked up): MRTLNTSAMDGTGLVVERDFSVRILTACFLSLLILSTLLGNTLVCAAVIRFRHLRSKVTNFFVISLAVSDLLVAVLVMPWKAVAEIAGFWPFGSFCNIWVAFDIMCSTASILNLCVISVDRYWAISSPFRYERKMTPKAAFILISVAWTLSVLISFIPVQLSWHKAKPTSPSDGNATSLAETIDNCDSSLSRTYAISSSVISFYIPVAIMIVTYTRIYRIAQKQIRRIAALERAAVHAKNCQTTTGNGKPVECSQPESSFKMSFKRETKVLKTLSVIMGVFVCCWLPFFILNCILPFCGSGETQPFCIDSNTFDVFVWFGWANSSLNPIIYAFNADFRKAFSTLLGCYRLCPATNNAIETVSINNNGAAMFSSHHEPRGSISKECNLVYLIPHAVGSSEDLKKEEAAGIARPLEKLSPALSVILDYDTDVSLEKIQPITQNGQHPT
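Tetracycline-induced HEK293 TREx D1 cells, force-coupled to calcium signalling, were dye-loaded with a no-wash calcium kit. Compound was pin-added after a 10 s baseline. Fluorescence was read kinetically at 1 cycle/s for 180 s, with calcium rises flagged as agonism.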
D1 antag = antagonists of human D1 dopamine receptor; AID 504652; HEK293 TREx D1 cells, calcium flux, dopamine EC80; active compounds read low; 360,000 compounds, 3.2% hits; activity change, negative = inhibition, % at 10 µM; P21728; in the data active = activity change below about -30%
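Tetracycline-induced HEK293 Trex D1 cells, force-coupled to calcium, dye-loaded; compounds added and read 180 s, then EC80 dopamine added and calcium flux tracked kinetically another 180 s.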
Glioma ERSR ind = ER stress response induction in glioma; Potency, µM, hits mostly activators; 420,000 compounds, 0.02% hits; U87-MG GRP78 promoter luciferase reporter, 16 h; active = well fitted activation curve with a large enough effect; also: series mostly up to about 76 µM; nearly all actives have a fitted effect of over 35% in size
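Stably transfected U87-MG human glioma cells carrying a GRP78-based luminescent sensor were seeded at 1000 cells/well, pin-dosed with compounds and incubated 16 h. Luciferase reagent was then added, and end-point luminescence was read after 10 min at room temperature.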
TRHR agonist = TRH receptor (human) agonism | P34981 | activation, % at 2 µM | 360,000 compounds, 0.18% hits | TRHR cells, calcium flux fluo-8, FDSS agonist mode
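Agonist-mode FDSS calcium read (Ex 480/Em 530, 1 s cycles) in 1536-well TRHR cells with fluo-8 dye, after 10-cycle baseline and 23 nL compound addition; TRH at EC20 (10 nM final) added afterwards for the enhancer phase.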
D1 PAM = human D1 dopamine receptor positive modulation; P21728; HEK293 TREx D1 cells, calcium flux, dopamine EC20 potentiation; potentiation, % at 10 µM; 360,000 compounds, 0.036% hits; in the data active = potentiation above about 30%
TRHR enhancer = allosteric enhancers of human TRH receptor | P34981 | enhancement, % at 2 µM | 360,000 compounds, 0.66% hits | TRHR cells, fluo-8 calcium fluorescence, EC20 TRH enhancement; in the data active = enhancement above about 30%
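TRHR-expressing cells loaded with fluo-8 calcium dye were read kinetically (ex 480/em 530) during compound addition, then stimulated with an EC20 of TRH (10 nM final). Enhancement of the Gq-mediated intracellular calcium response was scored.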
Hits are given with their value; 0 = inactive; - = no result given; ! = not active in a repeat. Rule as the data show it, unless noted: active = activation above about 30%; inactive = the rest.

SMILES	D1 ag	D1 antag	Glioma ERSR ind	TRHR agonist	D1 PAM	TRHR enhancer
CCOC(=O)N1CCN(S(=O)(=O)N2CCCC(C(=O)NCc3ccccc3Cl)C2)CC1 (configuration not stated)	0	0	0	0	0	0
Cn1nnnc1SCC(=O)NC(=O)Cc1ccccc1	0	-44.0	0	0	0	0
CC(=O)N1CCC2(CC1)CC(=O)c1cc(OCC(=O)N3CCOCC3)ccc1O2	0	-38	0	0	0	0
COc1ccc(S(=O)(=O)N(C)CC(=O)Nc2ccccc2OC)cc1C	0	0	0	0	0	0
CCOC(=O)C1=C(CC)OC(N)=C(C#N)C1c1ccc(OC)c(OC)c1OC (configuration not stated)	0	-32	0	0	0	0
O=C(NCCCc1ccccc1)c1ccccc1	0	-41	0	0	0	0
OCc1nc2ccc(Cl)cc2[nH]1	0	0	0	0	0	0
CN(C(=O)COc1cc(C(F)(F)F)nn1C)c1ccccc1	0	0	0	0	0	35
CN(C)CCCCOc1ccccc1-c1ccccc1	0	0	0	0	0	0
COc1ccc(/C=C2\CCCc3c2nc2ccccc2c3C(=O)OCC(=O)c2c(N)n(C)c(=O)n(C)c2=O)cc1	0	-40	-	0	0	0
O=C(CCCc1ccccc1)Nc1ccnn1C1CCN(Cc2ccccc2)CC1	33.6	0	0	0	0	0
CCc1cc(=O)oc2c(C)c(OCC(=O)NCC3CCC(C(=O)O)CC3)ccc12 (configuration not stated)	0	-66	0	0	0	0
O=C(CN1C(=O)COc2ccc(S(=O)(=O)N3CCCCCC3)cc21)N1CCN(c2ccccc2F)CC1	0	0	0	0	0	0
CCc1ccccc1NC(=O)Cn1nc(C(F)(F)F)c2c1CCCC2	0	0	0	0	0	0
CC(=O)c1cc2c(cc1NC(=O)CSc1nc3ccccc3[nH]1)OCO2	0	0	-	0	0	0
O=C(Nc1ccccc1C(=O)Nc1ccccn1)c1cc(F)c(F)cc1Cl	0	-31.2	0	0	0	0
Cc1nc(NC(=O)c2ccco2)sc1C(=O)O	0	-35	0	0	0	0
COc1cccc(NC(=O)CN(C)C(=O)/C=C/c2ccc3ccccc3n2)c1	0	-46.0	0	0	0	0
Cc1oc2ccc(O)c(CN3CCN(C)CC3)c2c1C(=O)Nc1cccc(C(F)(F)F)c1	62	-46	0	0	0	0
COC(=O)CNC(=O)c1cccc(Cl)c1	0	-32	0	0	0	0
Cc1ccc2nc(SCc3nnc(-c4cccs4)o3)[nH]c2c1	0	-37	0	0	0	0
CNC(=O)CSc1nc2cccnc2n1C1CCCCC1	0	0	0	0	0	0
FC(F)Sc1nc(-c2ccccc2)c(-c2ccccc2)n1C(F)F	0	0	0	0	0	0
Cc1nn(Cc2ccccc2)c(N)c1C#N	0	0	0	0	0	0
CN(Cc1ccccc1F)c1ccc(S(=O)(=O)N2CCCC2)cn1	0	-32	0	0	0	0
SMILES	D1 ag	D1 antag	Glioma ERSR ind	TRHR agonist	D1 PAM	TRHR enhancer
Cc1cc(Br)ccc1NC(=O)CN(C)C(=O)C1CSC2(C)CCC(=O)N12 (configuration not stated)	0	-33.1	0	0	-	0
Fc1cccc(Cl)c1CSc1nnc(CNc2ccccc2)o1	0	-40.7	0	0	0	0
COc1ccccc1CNC(=O)C1CCCN(S(=O)(=O)c2cccs2)C1 (configuration not stated)	0	0	0	0	0	40
Cc1ccc(N2CCN(S(=O)(=O)c3ccc(F)c(C)c3)CC2)c(C)c1	0	0	0	0	0	0
CSCCC(NS(=O)(=O)c1ccc2c(c1)Cc1cc(S(=O)(=O)NC(CCSC)C(=O)O)ccc1-2)C(=O)O (configuration not stated)	0	0	0	0	0	0
CCOC(=O)CSc1nc2ccccc2n1CC(=O)NC(C)(C)C	0	0	0	0	0	30.4

Screening results as filed in PubChem.
